This assay deals with AMP-activated protein kinase, AMPK (Homo sapiens) (UniProt P54646+O43741+P54619+Q9UGJ0+Q9Y478+Q13131+Q9UGI9). In words: AMP-dependent Kinase enzyme assay. An in vitro enzyme assay that detects ADP turnover that is directly proportional to AMPK activity. This uses naive AMPK that is activated during the assay with MK-8722. Also noted: scale not given: direction of the effect not stated beside the values. To be noted: 30 µM. The format is functional.
Take `Cc1ccc(Oc2ncccc2CNC(=O)C2COC(=O)N2)c(F)c1F` (stereo not given): the Percent Effect is 3.47%.

For `COCCNc1nc(C)nc2c1CCN(C[C@H]1CC[C@@H](N)CC1)CC2`, the Percent Effect turned out to be 1.5%.

As for `CC(=O)N[C@H]1CCO[C@@H](c2cccc(NC(=O)Cc3ccccc3)c2)C1`, the Percent Effect amounted to 7.18%.

With `Cc1cc(C)n(CC2CCN(CC(O)CN3CCOCC3)CC2)n1` (stereo not given), the Percent Effect was -1.36%.

In the case of `COc1ccc(NC(=O)Cc2c(C)nn(C)c2C)cc1F`, the Percent Effect was determined as 1.16%.

For the compound `CC(C)(O)CCc1cccc(C(=O)NCc2cnn3cccnc23)c1`, the Percent Effect is -0.643%.

Take `Cc1ccccc1S(=O)(=O)Cc1nsc(N(C)C)n1`: the Percent Effect was -0.34%.

Take `O=S(=O)(NCCc1cn2ccccc2n1)N1CCOCC1`: the Percent Effect is 3.56%.

In the case of `O=C(NC1CCCN(Cc2c(F)cccc2F)C1)c1cnccn1` (stereo not given), the Percent Effect stood at 6.06%.

Regarding `O=C(NC1CCN(C2CC2)C1)c1cn(-c2ccc(F)cc2)nn1` (stereo not given), the Percent Effect is -3.53%.

As for `c1ccc(OCCCn2ccnc2-c2cn(C3CCNCC3)nn2)cc1`, the Percent Effect was -1.92%.

Take `Cc1nccn1CCCN1CCCC(c2nccn2CC2CCC2)C1` (stereo not given): the Percent Effect was found to be 1.25%.

With `CC1(C)CC(CN2CCC3(CCC(=O)N(CCO)C3)CC2)CCO1` (stereo not given), the Percent Effect was -1.98%.

As for `CC1(C)OC(=O)N(CC(=O)N2CCC(c3ccccc3Cl)C2)C1=O` (stereo not given), the Percent Effect amounted to 8.7%.

Turning to `Cc1noc(-c2ccc(N(C)Cc3ccncn3)nc2)n1`, the Percent Effect amounted to 0.463%.

In the case of `Cc1cc(C(F)F)nn1CC(=O)NCc1nccn1C`, the Percent Effect is 5.16%.

On to `COC(=O)N1CCCCC1C(=O)N1CCC(c2ccncc2)CC1` (stereo not given), for which the Percent Effect came out at 1.07%.

For `Cc1cc(N2CCCC(N(C)C)C2)n2nc(C)cc2n1` (stereo not given), the Percent Effect is -1.24%.

In the case of `CN1C[C@@H]2CC[C@H](CC1=O)N2C(=O)c1ccc(-c2ccccc2)[nH]c1=O`, the Percent Effect was found to be 12.5%.

Take `Cc1nn(CCC(=O)NC2CCCOC2)c(C)c1C` (stereo not given): the Percent Effect was found to be 12.2%.

Regarding `CCc1ccc2nc(C)cc(C(=O)NC3CCCCNC3=O)c2c1` (stereo not given), the Percent Effect is -6.44%.

Turning to `N#Cc1ccc(SCCC(=O)NC(N)=O)cc1`, the Percent Effect is -6.73%.

For the compound `CN1CCN(C(=O)CCn2ncc3ccccc32)CC(C(N)=O)C1` (stereo not given), the Percent Effect was found to be 7.38%.

As for `CN(C)C(=O)CN1CCN(c2cc(N3CCCC3CO)ncn2)CC1` (stereo not given), the Percent Effect was -0.698%.

As for `Cc1nn(C)c(C)c1-c1ccc(=O)n(C(C)C(=O)NC2CC2)n1` (stereo not given), the Percent Effect came to 9.59%.

Regarding `CC(C)C(CNC(=O)CCn1cncn1)N1CCc2ccccc2C1` (stereo not given), the Percent Effect turned out to be 0.687%.

In the case of `CC1(C)CC1(C(=O)N1CC(c2cccnc2)C1)c1ccc(F)cc1` (stereo not given), the Percent Effect was determined as 3.87%.

As to `COCCCNC(=O)Nc1c(C)cccc1C(C)C`, the Percent Effect amounted to 7.47%.

On to `CCC(=O)N1CCOC(c2cc(Nc3nncs3)cc(C)n2)C1` (stereo not given), for which the Percent Effect is 23%.

Turning to `COc1ccccc1C(C)(C)NC(=O)c1cc(NC(C)=O)ccc1F`, the Percent Effect was -6.77%.

Take `CN(C)CC(O)Cn1cc(NCc2ccc(Br)cc2)cn1` (stereo not given): the Percent Effect is -39.9%.

With `CNC(=O)c1noc(CN2CC[C@](C)(O)[C@H](C)C2)n1`, the Percent Effect was -4.9%.

Take `O=S(=O)(NCC1(c2cccs2)CCCC1)c1cccnc1`: the Percent Effect is -4.96%.

For `Cc1cc(N2CCC3(CCCN(CCO)C3=O)C2)nc2cc(Cl)ccc12` (stereo not given), the Percent Effect came to 10%.

As for `Cc1nc(CN2CCCC2Cn2ccnc2C(C)C)nc2ccccc12` (stereo not given), the Percent Effect was -10.6%.

Turning to `CC(c1nc(-c2ccccc2)no1)N1CCc2c(ncn2C2CC2)C1` (stereo not given), the Percent Effect is 10.5%.

In the case of `CCOCCC(=O)NCC1CCCO1` (stereo not given), the Percent Effect was 0.034%.

With `O=C(c1coc(-c2ccccc2)n1)N1CCS(=O)(=O)CC1`, the Percent Effect is 0.626%.

Regarding `CC(C)c1nc(C2CCCN2CCc2ccccn2)no1` (stereo not given), the Percent Effect is 20.7%.

In the case of `COCCN(CCOC)C(=O)c1cnn(C)c1-n1c(C)ccc1C`, the Percent Effect is -1.28%.

The record behind these values is ChEMBL document CHEMBL3988442, “University of Dundee, Small-Polar-MMV Screening Library” (2021).
